# Experimental data taken from article PMC4081663, “Single-Nucleotide Mutation Matrix of NF-κB”.
# Target: NF-kB p50 homodimer (Homo sapiens, UniProt P19838 1-433)
# Test: bimolecular dsDNA microarray; Bimolecular dsDNA microarray on aldehyde glass; probes annealed in 10 mM Tris-HCl pH 8.0, 100 mM NaCl, 1 mM EDTA; binding buffer and temperature as in ref 16, not stated; high values mean tight binding
# Conditions: protein: commercial; tags: Cy3-labeled for microarray; chain copies: 2; label: 5' amino linker to the slide; dsDNA, one strand shown
# Chain of NF-kB p50 homodimer (P19838 1-433): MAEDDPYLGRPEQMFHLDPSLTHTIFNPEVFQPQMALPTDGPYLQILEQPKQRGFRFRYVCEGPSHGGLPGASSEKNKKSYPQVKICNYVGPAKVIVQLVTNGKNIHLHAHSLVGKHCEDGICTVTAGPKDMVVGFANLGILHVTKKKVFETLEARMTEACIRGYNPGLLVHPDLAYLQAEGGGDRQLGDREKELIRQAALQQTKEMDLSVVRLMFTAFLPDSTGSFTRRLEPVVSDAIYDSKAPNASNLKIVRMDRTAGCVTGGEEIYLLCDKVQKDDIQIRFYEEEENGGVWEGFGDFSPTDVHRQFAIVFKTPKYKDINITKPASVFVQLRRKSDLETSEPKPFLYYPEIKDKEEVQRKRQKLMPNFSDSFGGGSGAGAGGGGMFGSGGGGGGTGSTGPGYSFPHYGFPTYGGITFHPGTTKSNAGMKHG
row,Sequence,binding signal [a.u.]
1,GGTACTTTCC,46.1
2,GGAACTTTCC,31.4
3,GGGACTTTCA,24.7
4,GTGACTTTCC,20.4
5,GGGACTATCC,20
6,GGGATTTTCC,58.5
7,GGCACTTTCC,19.2
8,GGGACCTTCC,19.8
9,AGGACTTTCC,21.1
10,CGGACTTTCC,19.8
11,GGGACTTTAC,38.1
12,GGGACTTTCC,52.8
13,TGGACTTTCC,22.8
14,GGGACTTTCG,24.6
15,GGGACATTCC,26.5
16,GGGACTTGCC,18.8

row,Sequence,binding signal [a.u.]
1,GGGCCTTTCC,20.5
2,GGGTCTTTCC,28.6
3,GGGACTTTCT,20.2
4,GAGACTTTCC,16.7
5,GGGACTTACC,25.4
6,GCGACTTTCC,12.5
7,GGGACGTTCC,25
8,GGGAATTTCC,57.5
9,GGGAGTTTCC,55.8
10,GGGACTGTCC,32.4
11,GGGACTTCCC,60.9
12,GGGACTTTGC,22.9
13,GGGACTCTCC,24.8
14,GGGACTTTTC,29.6
15,GGGGCTTTCC,49.7
